Ten compounds from PubChem BioAssay AID2283123 (EPA ToxCast) can be followed below.

Structures are written as SMILES. Inconclusive results are not listed. Calls of active or inactive are those of the source. Rule for the calls: active = hit-call score of the fitted dose curve at least 0.9, where 1 is the maximum; inconclusive = response in the unintended direction; inactive = score below 0.9.

Chain of rat CYP2E1, Cyp2e1 (gene 25086) (P05182 whole entry, looked up): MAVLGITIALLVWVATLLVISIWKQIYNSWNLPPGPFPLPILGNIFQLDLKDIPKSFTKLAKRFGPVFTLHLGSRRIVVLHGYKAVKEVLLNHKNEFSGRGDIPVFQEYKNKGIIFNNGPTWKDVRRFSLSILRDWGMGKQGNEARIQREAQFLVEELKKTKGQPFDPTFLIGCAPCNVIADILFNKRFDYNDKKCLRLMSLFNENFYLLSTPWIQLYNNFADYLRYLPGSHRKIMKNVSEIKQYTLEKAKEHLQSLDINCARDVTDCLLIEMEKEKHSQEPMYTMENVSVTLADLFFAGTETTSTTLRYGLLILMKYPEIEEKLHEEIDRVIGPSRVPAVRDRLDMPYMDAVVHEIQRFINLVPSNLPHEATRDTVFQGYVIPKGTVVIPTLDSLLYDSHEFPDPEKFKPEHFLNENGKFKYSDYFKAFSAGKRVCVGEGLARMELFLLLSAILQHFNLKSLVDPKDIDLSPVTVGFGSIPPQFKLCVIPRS

This test has as its target rat CYP2E1, Cyp2e1 (gene 25086) (UniProt P05182). The test is described as follows: NVS_ADME_rCYP2E1: NovaScreen (NVS) CYP450-related Enzyme Activity (ADME) Assay for rat CYP2E1. The protocol:
NVS_ADME_rCYP2E1 is a biochemical, single-readout assay that uses extracted gene-proteins in a cell-free assay. Measurements were taken 1 hour after chemical dosing in a 96-well plate.NVS_ADME_rCYP2E1 is one of one assay component(s) measured or calculated from the NVS_ADME_rCYP2E1 assay. It is designed to make measurements of enzyme activity, a form of enzyme reporter, as detected with fluorescence intensity signals by Fluorescence technology.Data from the assay component NVS_ADME_rCYP2E1 was analyzed into 1 assay endpoint. This assay endpoint, NVS_ADME_rCYP2E1, was analyzed in the positive analysis fitting direction relative to Acetonitrile as the negative control and baseline of activity. Using a type of enzyme reporter, loss-of-signal activity can be used to understand changes in the enzymatic activity as they relate to the gene Cyp2e1. Furthermore, this assay endpoint can be referred to as a primary readout, because this assay has produced multiple assay endpoints where this one serves a enzymatic activity function. To generalize the intended target to other relatable targets, this assay endpoint is annotated to the cyp intended target family, where the subfamily is xenobiotic metabolism.
Binding assays used specific radioligands (tritiated, iodinated) with non-radioactive competitive displacement ligands in agonist or antagonist protocols (as indicated) and various reference compounds and inhibitors to titrate specific binding to receptors and transporters. Most enzyme assays (CYPs, kinases, phosphatases, proteases, HDACs) used recombinant protein and specific substrates (fluorescence mostly, some colorimetric and radioactive) and inhibitors, followed by a biochemical separation of substrate and product. All assays for the biochemical HTS were initially run in duplicate at a single concentration (10 uM for CYP450 assays and 25 uM for all others). Assay-chemical combinations meeting a pre-defined threshold (e.g., 30% inhibition and other criteria defined below) were then run in singleton concentration-response format with maximum concentration of 20 uM for CYPs and 50 uM for all others. Each assay was run with positive and negative controls, and concurrent controls on every plate. The follow-up (secondary) screen tested active chemical-pairs in concentration series, as well as a few additional assays not tested in the primary screen, some selected negative inactives, and several cases re-run in the concentration series for confirmatory purposes.
`CCCN(CCOc1c(Cl)cc(Cl)cc1Cl)C(=O)n1ccnc1`: the AC50 is 2.54 µM (active).

`COP(=S)(OC)SCn1nnc2ccccc2c1=O`: the call was inactive.

With `CCOP(=S)(OCC)Oc1ccc2c(C)c(Cl)c(=O)oc2c1`, the result was inactive.

As to `CC(C1CC1)C(O)(Cn1cncn1)c1ccc(Cl)cc1` (stereo not given), the result was inactive.

With `COc1nn(CSP(=S)(OC)OC)c(=O)s1`, the outcome was inactive.

With `COP(=S)(OC)Oc1ccc([N+](=O)[O-])c(C)c1`, the result was inactive.

Turning to `C[Si](Cn1cncn1)(c1ccc(F)cc1)c1ccc(F)cc1`, the AC50 was 10 µM (active).

As to `S=C1NCCN1`, the call was inactive.

Consider `N#Cc1c[nH]cc1-c1cccc2c1OC(F)(F)O2`, for which the AC50 is 0.254 µM (active).

For the compound `CNC(=S)S`, the result was inactive.
